Laboratory results reported in PubChem BioAssay AID1347145 (National Center for Advancing Translational Sciences (NCATS), 2019).
Results filed as inconclusive are left out. Calls come from the whole dose curve; as a rule, active = well fitted inhibition curve with a large enough effect; inconclusive = small, poorly fitted or top-dose-only effect; inactive = no such curve, though single readings can be large or run the other way.

These compounds were tested against N-terminal Xaa-Pro-Lys N-methyltransferase 1 (Homo sapiens) (UniProt Q9BV86) (assay: qHTS Assay for Inhibitors of N-terminal methyltransferase 1 (NTMT1): MTaseGlo Assay Confirmatory Screen, Round 1). Conditions: Recombinant NTMT1, MTase-Glo SAH luminescence; series mostly up to 57.1 µM; activity change, negative = inhibition: at the top concentration.
N-terminal Xaa-Pro-Lys N-methyltransferase 1 (Homo sapiens), sequence (Q9BV86 whole entry, looked up): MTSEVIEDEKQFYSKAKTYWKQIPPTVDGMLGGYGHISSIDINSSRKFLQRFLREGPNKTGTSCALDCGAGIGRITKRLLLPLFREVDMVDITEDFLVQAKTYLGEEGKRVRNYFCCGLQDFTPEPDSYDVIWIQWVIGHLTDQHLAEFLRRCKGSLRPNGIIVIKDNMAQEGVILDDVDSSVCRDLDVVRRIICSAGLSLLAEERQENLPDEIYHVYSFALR
Outline: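 Luminescence from MTase-Glo conversion of SAH to ATP measured activity after a 30 min RT reaction with 1 µM SPKRIA substrate, 100 µM SAM and 125 nM enzyme. Normalization used no-enzyme and DMSO controls, followed by Hill fitting.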
Note: 0% is about no effect.

Activity change, negative = inhibition, inactive:
COc1cc2nc(N3CCCCC3)nc(NC3CCN(C)CC3)c2cc1OC -16.8%
Nc1ncnc2c1ncn2[C@@H]1O[C@H](CO)C[C@@H]1O -8.62%
Nc1ncnc2c1ncn2C1O[C@H](COP(=O)(O)O)[C@@H](O)[C@H]1O (some centres not stated) 955%
OCC1OC(n2cnc3c(NCc4ccco4)ncnc32)C(O)C1O (configuration not stated) 146%
CC[C@H](C)n1cc(C)c2c(C(=O)NCc3c(C)cc(C)[nH]c3=O)cc(-c3ccc(N4CCNCC4)nc3)cc21 7.61%
COc1cc2c(NC3CCN(C)CC3)nc(N3CCCN(C)CC3)nc2cc1OCCN(C)CCN(C)C -16.7%
NCCNC(=O)Cc1ccc(NC(=O)Cc2ccc(Nc3ncnc4c3ncn4[C@@H]3O[C@H](CO)[C@@H](O)[C@H]3O)cc2)cc1 -4.61%
COc1cc2nc(N3CCCN(C)CC3)nc(NC3CCN(C)C3)c2cc1OC (configuration not stated) -10.1%
CCNC(=O)[C@H]1O[C@H](n2cnc3c(N)nc(NCCc4ccc(CCC(=O)O)cc4)nc32)[C@@H](O)[C@@H]1O -19%
COc1cc2nc(N3CC[C@@H](N(C)C)C3)nc(NC3CC3)c2cc1OC 17.4%
COc1cc2nc(N3CCN(C)CC3)nc(N3CCN(C(C)=O)CC3)c2cc1OC 5.41%
Nc1ncnc2c1ncn2[C@@H]1O[C@H](COP(=O)(O)OP(=O)(O)O)[C@@H](O)[C@H]1O 7.5%
COc1cc2nc(N3CC[C@H](N(C)C)C3)nc(NC3CC3)c2cc1OC 3.23%
OC[C@H]1O[C@@H](n2cnc3c(NCc4ccccc4)ncnc32)[C@H](O)[C@@H]1O -6.1%
CCCCC#Cc1nc(NC)c2ncn([C@@H]3O[C@H](CO)[C@@H](O)C3O)c2n1 (some centres not stated) -17.1%
OCCNc1ncnc2c1ncn2[C@@H]1O[C@@H](CO)[C@H](O)[C@@H]1O 70.4%
CNc1ncnc2c1ncn2[C@@H]1O[C@H](CO)[C@@H](O)[C@@H]1O 257% [at 27.6 µM]
Nc1ncnc2c1ncn2[C@@H]1O[C@H](C[C@@H](N)CC[C@H](N)C(=O)O)[C@@H](O)[C@H]1O 3.5%
CNC(=O)[C@H]1O[C@@H](n2cnc3c(NCc4ccc(N)cc4)ncnc32)[C@H](O)[C@@H]1O 0.731%
Nc1ncnc2c1nc(N1CCCCC1)n2[C@@H]1O[C@@H]2COP(=O)(O)O[C@H]2[C@H]1O 19.7%
Nc1ncnc2c1ncn2[C@@H]1O[C@H](COP(=O)(O)O)[C@@H](O)[C@@H]1O 920% [at 27.6 µM]
Nc1ncnc2c1[nH]c(=O)n2C1OC(CO)C(O)C1O (configuration not stated) -5.08%
Nc1ncnc2c1nc(Br)n2C1OC(CO)C(O)C1O (configuration not stated) -7.93%
CCCCC#Cc1nc(NC)c2ncn([C@@H]3O[C@@H](CO)[C@H](O)[C@H]3O)c2n1 5.36%
COc1cc2nc(N3CCN(C(C)=O)CC3)nc(NC3CC3)c2cc1OC 2.41%
COC1C(O)C(CO)OC1n1cnc2c(NC3CCCCC3)ncnc21 (configuration not stated) -3.48%
OC[C@H]1O[C@@H](n2cnc3c(Nc4ccccc4)ncnc32)[C@H](O)[C@@H]1O -5.64%
COc1cc2nc(N3CCCN(C)CC3)nc(NC3CCOCC3)c2cc1OC 10.6%
Nc1ncnc2c1ncn2[C@@H]1O[C@H](COP(=O)(O)OP(=O)(O)CP(=O)(O)O)[C@@H](O)[C@H]1O 436%
COc1cc2nc(N3CCOCC3)nc(NC3CCN(Cc4ccccc4)CC3)c2cc1OC -12%
CSc1nc(N)c2ncn([C@@H]3O[C@H](COP(=O)(O)OP(=O)(O)OP(=O)(O)O)[C@@H](O)[C@H]3O)c2n1 3.54%
COc1cc2c(NC3CCN(C(C)C)CC3)nc(N3CCC(N4CCCC4)CC3)nc2cc1OCCCN1CCCCC1 -5.53%
COc1cc2c(NC3CCN(C)CC3)nc(N3CCCCC3)nc2cc1OCCOCCN1CCCC1 -17.5%
COc1cc2nc(N3CCN(C)CC3)nc(N3CCOCC3)c2cc1OC 3.31%
Nc1ncnc2c1ncn2C1C[C@H](O)[C@@H](CO)O1 (some centres not stated) 1.97%
C[C@@H](Cc1ccccc1)Nc1ncnc2c1ncn2[C@@H]1O[C@H](CO)[C@@H](O)[C@H]1O -8.34%
Nc1nc(Cl)nc2c1ncn2[C@@H]1O[C@H](CO)[C@@H](O)[C@H]1O 0.309%
